Source: PubChem BioAssay (Tox21)
Values joined by “and” are separate entries in the source; they are usually repeats but may differ in a detail not shown here. Equal entries are not always repeated. Inconclusive results are not listed. A structure can be active in one record and inactive in another. Active and inactive are the calls of the source. Unless noted, calls come from the whole dose curve; as a rule, active = well fitted curve in the direction sought with a large enough effect in the repeat runs; inconclusive = weak or mixed curves; inactive = no such curve, though single readings can be large; an effect the other way counts as inactive or inconclusive.

What was measured:
[1] = qHTS assay to identify small molecule antagonists of the peroxisome proliferator-activated receptor delta (PPARd) signaling pathway - cell viability counter screen (AID 743213); note: nearly all actives have a fitted effect of over 50% in size; note: potency is the fitted concentration of half-maximal effect
Procedure, shortened: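 Cytotoxicity counter screen: CellTiter-Glo luminescence read 30 min after addition, in the same wells as the reporter assay. There, PPARd UAS-bla HEK293H cells (3000/well) were treated 17 h at 37 C with compound and 300 nM L165041.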

[2] = molecular target: Bile acid receptor (Homo sapiens) (UniProt Q96RI1); assay: qHTS assay to identify small molecule antagonists of the farnesoid-X-receptor (FXR) signaling pathway (AID 743217; active = well fitted inhibition curve with a large enough effect in the signal ratio in the repeat runs, not every such curve was filed as active; the % refers to the signal ratio)
Procedure, shortened: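 Antagonist mode: chenodeoxycholic acid at 50 uM final stimulates a UAS-driven beta-lactamase reporter in HEK 293T FXR-bla cells during 16 h, 37C compound exposure. Read-out is FRET substrate fluorescence after 2 h at room temperature.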

[3] = qHTS assay to identify small molecule agonists of the farnesoid-X-receptor (FXR) signaling pathway - cell viability counter screen (AID 743218); note: nearly all actives have a fitted effect of over 45% in size; note: potency is the fitted concentration of half-maximal effect
Procedure, shortened: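 Viability counter screen in the same wells: CellTiter-Glo luminescence, 30 min room-temperature incubation, measured after the beta-lactamase read. Cells were GeneBLAzer FXR-UAS-bla HEK 293T, compound-treated 16 h at 37C.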

[4] = qHTS assay to identify small molecule antagonists of the farnesoid-X-receptor (FXR) signaling pathway - cell viability counter screen (AID 743221; active = well fitted cell-killing curve with a large enough effect in the repeat runs, not every such curve was filed as active; note: nearly all actives have a fitted effect of over 50% in size; note: potency is the fitted concentration of half-maximal effect)
Procedure, shortened: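 Here viability was scored by luminescence after CellTiter-Glo addition to wells already read for beta-lactamase. Prior treatment: compound plus CDCA (50 uM final), 16 h, 37 C, HEK 293T FXR-bla cells.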

[5] = molecular target: Vitamin D3 receptor (Homo sapiens) (UniProt P11473); assay: qHTS assay to identify small molecule agonists of the vitamin D receptor (VDR) signaling pathway (AID 743222; calls by dose curve)
Procedure, shortened: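 Agonist mode, beta-lactamase reporter: fluorescence from LiveBLAzer B/G FRET substrate (2 h, room temperature) read after 16 h compound treatment at 37 C of VDR-bla cells, which were pre-incubated 4 h after seeding.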

[6] = molecular target: Vitamin D3 receptor (Homo sapiens) (UniProt P11473); assay: qHTS assay to identify small molecule antagonists of the vitamin D receptor (VDR) signaling pathway (AID 743223; active = well fitted inhibition curve with a large enough effect in the signal ratio in the repeat runs, not every such curve was filed as active; the % refers to the signal ratio)
Procedure, shortened: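 Inhibition of agonist-driven VDR signalling is scored in VDR-bla cells: 3 nM final 1alpha,25-dihydroxyvitamin D3 plus compound, 16 h at 37C, then beta-lactamase detection by FRET substrate fluorescence after 2 h.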

[7] = qHTS assay to identify small molecule agonists of the vitamin D receptor (VDR) signaling pathway - cell viability counter screen (AID 743224); note: nearly all actives have a fitted effect of over 50% in size; note: potency is the fitted concentration of half-maximal effect
Procedure, shortened: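 Counter screen run in the same wells as the VDR-bla reporter assay: CellTiter-Glo luminescence, 30 min at room temperature, after 16 h compound treatment at 37C of cells pre-plated for 4 h.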

[8] = qHTS assay to identify small molecule antagonists of the vitamin D receptor (VDR) signaling pathway - cell viability counter screen (AID 743225); note: nearly all actives have a fitted effect of over 50% in size; note: potency is the fitted concentration of half-maximal effect
Procedure, shortened: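 Compounds were pinned onto VDR-bla HEK 293T cells together with 1-alpha,25-dihydroxyvitamin D3 at 3 nM final. After 16 h at 37C and 5% CO2 plus the reporter readout, cell viability was measured by CellTiter-Glo luminescence (30 min, room temperature).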

[9] = qHTS assay to identify small molecule agonists of the endoplasmic reticulum stress response signaling pathway (AID 1159516; active = well fitted activation curve with a large enough effect in the signal ratio in the repeat runs, not every such curve was filed as active; the % refers to the signal ratio)
Procedure, shortened: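 Ratiometric FRET readout (405 nm excitation; 460 and 530 nm emission) of a beta-lactamase gene driven by the ER stress response element, after 2 hr substrate loading. HeLa ESRE-bla cells were seeded overnight and treated with compounds for only 5 hr at 37 C.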

[10] = qHTS assay to identify small molecule agonists of the endoplasmic reticulum stress response signaling pathway - cell viability counter screen (AID 1159517; calls by dose curve; note: nearly all actives have a fitted effect of over 50% in size; note: potency is the fitted concentration of half-maximal effect)
Procedure, shortened: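 After overnight attachment, ESRE-bla HeLa cells were treated with Tox21 library compounds for 5 hr. CellTiter-Glo luminescence, read 30 min post-addition at room temperature, reported viability.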

[11] = qHTS assay to identify small molecule antagonists of the retinoid-related orphan receptor gamma (ROR-gamma) signaling pathway - cell viability counter screen (AID 1159520); note: nearly all actives have a fitted effect of over 50% in size; note: potency is the fitted concentration of half-maximal effect
Procedure, shortened: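 Cytotoxicity was read from cellular ATP (CellTiter-Glo luminescence) after 16 hr at 37 C with 1 uM doxycycline induction. The inducer was added 2 hr after compound transfer to Tet-on ROR gamma CHO cells.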

[12] = molecular target: Nuclear receptor ROR-gamma (Homo sapiens) (UniProt P51449); assay: qHTS assay to identify small molecule antagonists of the retinoid-related orphan receptor gamma (ROR-gamma) signaling pathway (AID 1159521; note: nearly all actives have a fitted effect of over 50% in size; note: potency is the fitted concentration of half-maximal effect)
Procedure, shortened: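 Test compounds were applied to Tet-on RORγ CHO cells 2 h ahead of doxycycline hyclate (1 uM final). Luciferase reporter activity was quantified by luminescence after 16 h at 37 C and 5% CO2.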

[13] = qHTS assay to identify small molecule agonists of the AP-1 signaling pathway - cell viability counter screen (AID 1159525; calls by dose curve; note: nearly all actives have a fitted effect of over 55% in size; note: potency is the fitted concentration of half-maximal effect)
Procedure, shortened: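 Intracellular ATP by Cell Titer Glo luminescence (30 min, RT) in the same ME-180 AP-1-bla wells after the 5 h compound exposure at 37 °C. Normalised to tetra n-octyl ammonium bromide and DMSO controls.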

[14] = qHTS assay to identify small molecule agonists of the AP-1 signaling pathway (AID 1159526; calls by dose curve)
[15] = molecular target: Retinoic acid receptor RXR-alpha (Homo sapiens) (UniProt P19793); assay: qHTS assay to identify small molecule agonists of the RXR signaling pathway (AID 1159527; calls by dose curve; note: nearly all actives have a fitted effect of over 35% in size)
Procedure, shortened: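 Using 9-cis retinoic acid as the reference agonist, chemicals were tested in HEK 293T cells […] for 16 hr; substrate loading lasted 2 hr at room temperature.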

[16] = qHTS assay to identify small molecule agonists of the RXR signaling pathway - cell viability counter screen (AID 1159529); note: nearly all actives have a fitted effect of over 50% in size; note: potency is the fitted concentration of half-maximal effect
Procedure, shortened: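 Compounds dissolved in DMSO were pinned onto HEK 293T cells carrying a beta-lactamase reporter under RXR-alpha control and incubated 16 hr. Cytotoxicity was then quantified by CellTiter-Glo luminescence.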

[17] = qHTS assay to identify small molecule antagonists of the retinoid acid receptor (RAR) signaling pathway - cell viability counter screen (AID 1159551); note: nearly all actives have a fitted effect of over 35% in size
Procedure, shortened: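 Cytotoxicity counter screen: ATP content quantified by CellTiter-Glo luminescence in C3RL4 cells treated 6 hr at 37 C with compound and retinol (1 uM final). Cells plated at 1,000/well and cultured overnight before dosing.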

[18] = molecular target: Peroxisome proliferator-activated receptor delta (Homo sapiens) (UniProt Q03181); assay: qHTS assay to identify small molecule agonists of the peroxisome proliferator-activated receptor delta (PPARd) signaling pathway (AID 743212; calls by dose curve;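 note: HEK293H cells with PPARd UAS beta-lactamase reporter GeneBLAzer system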)
Procedure, shortened: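 Steps: seed PPARd-bla HEK293H cells; incubate 5 h, 37 C, 5% CO2; add compounds in DMSO; incubate, 37 C; add LiveBLAzer B/G FRET substrate; hold 2 h at room temperature; measure fluorescence.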

[19] = molecular target: Peroxisome proliferator-activated receptor delta (Homo sapiens) (UniProt Q03181); assay: qHTS assay to identify small molecule antagonists of the peroxisome proliferator-activated receptor delta (PPARd) signaling pathway (AID 743215; active = well fitted inhibition curve with a large enough effect in the signal ratio in the repeat runs, not every such curve was filed as active; the % refers to the signal ratio;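 note: cells stimulated with agonist L165041 at 300 nM final during compound exposure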; note: potency is the fitted concentration of half-maximal effect)
Procedure, shortened: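 Agonist L165041 (300 nM final) added with compound to PPARd-bla HEK293H UAS-bla reporter cells; 17 h incubation at 37 C. Read-out: LiveBLAzer FRET substrate, 2 h at room temperature, fluorescence intensity.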

[20] = molecular target: Bile acid receptor (Homo sapiens) (UniProt Q96RI1); assay: qHTS assay to identify small molecule agonists of the farnesoid-X-receptor (FXR) signaling pathway (AID 743220; active = well fitted activation curve with a large enough effect in the signal ratio in the repeat runs, not every such curve was filed as active; the % refers to the signal ratio)
Procedure, shortened: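 FXR-UAS-bla HEK 293T cells carrying a UAS-driven beta-lactamase reporter were plated for 5 h at 37C/5% CO2, then exposed to DMSO-dissolved Tox21 10K compounds for 16 h at 37C. A LiveBLAzer B/G FRET substrate was loaded for 2 h at room temperature before fluorescence reading.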

Measured: Potency

Chain of Retinoic acid receptor RXR-alpha (Homo sapiens) (P19793 whole entry, looked up): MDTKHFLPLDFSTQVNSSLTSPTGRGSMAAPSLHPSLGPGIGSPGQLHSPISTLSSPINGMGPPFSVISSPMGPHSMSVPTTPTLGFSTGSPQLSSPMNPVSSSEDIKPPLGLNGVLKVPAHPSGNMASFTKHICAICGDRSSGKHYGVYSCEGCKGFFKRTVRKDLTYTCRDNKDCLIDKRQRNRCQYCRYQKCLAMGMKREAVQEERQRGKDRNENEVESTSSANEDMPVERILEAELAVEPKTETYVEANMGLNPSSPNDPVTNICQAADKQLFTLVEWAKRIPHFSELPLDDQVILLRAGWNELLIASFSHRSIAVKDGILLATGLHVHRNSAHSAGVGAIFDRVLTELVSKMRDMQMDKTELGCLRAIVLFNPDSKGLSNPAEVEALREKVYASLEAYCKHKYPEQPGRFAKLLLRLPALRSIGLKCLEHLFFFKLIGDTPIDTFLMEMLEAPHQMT
Chain of Bile acid receptor (Homo sapiens) (Q96RI1 whole entry, looked up): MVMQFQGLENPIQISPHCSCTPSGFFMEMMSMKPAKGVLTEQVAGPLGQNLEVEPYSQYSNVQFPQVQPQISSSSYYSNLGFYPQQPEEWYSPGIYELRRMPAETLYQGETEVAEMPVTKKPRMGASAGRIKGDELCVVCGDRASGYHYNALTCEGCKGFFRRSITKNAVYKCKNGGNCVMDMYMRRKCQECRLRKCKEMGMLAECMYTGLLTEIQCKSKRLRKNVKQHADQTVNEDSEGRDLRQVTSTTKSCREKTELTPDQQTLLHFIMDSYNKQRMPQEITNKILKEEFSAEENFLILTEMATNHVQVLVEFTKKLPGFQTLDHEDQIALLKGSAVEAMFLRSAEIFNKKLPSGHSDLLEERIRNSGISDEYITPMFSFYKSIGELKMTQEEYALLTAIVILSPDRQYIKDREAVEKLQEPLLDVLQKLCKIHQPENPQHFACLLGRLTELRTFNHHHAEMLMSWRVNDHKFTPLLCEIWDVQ
Chain of Vitamin D3 receptor (Homo sapiens) (P11473 whole entry, looked up): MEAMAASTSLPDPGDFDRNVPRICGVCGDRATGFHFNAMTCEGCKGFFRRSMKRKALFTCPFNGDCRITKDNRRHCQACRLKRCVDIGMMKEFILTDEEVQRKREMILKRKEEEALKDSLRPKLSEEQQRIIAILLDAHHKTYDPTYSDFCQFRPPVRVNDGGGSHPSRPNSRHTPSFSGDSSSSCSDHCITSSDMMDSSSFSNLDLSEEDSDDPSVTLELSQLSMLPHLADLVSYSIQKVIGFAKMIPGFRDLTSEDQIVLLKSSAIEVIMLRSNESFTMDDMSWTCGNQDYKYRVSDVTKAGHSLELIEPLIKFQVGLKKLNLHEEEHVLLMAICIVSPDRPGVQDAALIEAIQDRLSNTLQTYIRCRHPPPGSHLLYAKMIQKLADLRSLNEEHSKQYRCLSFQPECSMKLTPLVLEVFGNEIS
Chain of Peroxisome proliferator-activated receptor delta (Homo sapiens) (Q03181 whole entry, looked up): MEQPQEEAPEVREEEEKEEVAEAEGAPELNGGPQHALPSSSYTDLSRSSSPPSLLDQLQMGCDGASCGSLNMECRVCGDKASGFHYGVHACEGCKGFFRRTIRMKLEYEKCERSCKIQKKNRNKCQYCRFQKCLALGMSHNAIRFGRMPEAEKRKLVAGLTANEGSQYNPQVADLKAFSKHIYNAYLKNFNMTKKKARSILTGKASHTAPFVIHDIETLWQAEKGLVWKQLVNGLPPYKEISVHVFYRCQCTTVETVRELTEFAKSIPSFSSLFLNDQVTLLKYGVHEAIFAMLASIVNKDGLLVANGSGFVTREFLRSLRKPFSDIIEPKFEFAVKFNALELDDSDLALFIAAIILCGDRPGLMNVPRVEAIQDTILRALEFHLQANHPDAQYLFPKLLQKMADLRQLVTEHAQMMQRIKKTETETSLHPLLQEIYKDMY

O=C(O)CCCCCCC(=O)O
not listed: [18] | [19] | [20]
inactive: all other assays above

CC1CCCCN1CCCOC(=O)c1ccc(OC2CCCCC2)cc1 (stereo not drawn)
active: [12] 11.9 µM
not listed: [3] | [8] | [14] | [15] | [16] | [17]
inactive: all other assays above

CCCCNc1c(C(=O)OCC)c(C)nc2c1cnn2CC
not listed: [2] | [6] | [15] | [17] | [20]
inactive: all other assays above

CCCCCCCCCCCC(=O)N(CC)CC
not listed: [3] | [14] | [15]
inactive: all other assays above

O=C1OC(OC(=O)c2cccnc2Nc2cccc(C(F)(F)F)c2)c2ccccc21 (stereo not drawn)
not listed: [2] | [6] | [12] | [14] | [15] | [18] | [19] | [20]
inactive: all other assays above

CCCCOc1ccc(C(=O)CCN2CCCCC2)cc1
active: [11] 26.6 µM
not listed: [4] | [5] | [6] | [7] | [12] | [15] | [16]
inactive: all other assays above

CCOC(=O)N1CCC(=C2c3ccc(Cl)cc3CCc3cccnc32)CC1
inactive: [20] | [5] | [9] | [10] | [13] | [15] | [17]
active: [1] 43.6 µM | [3] 21.9 µM | [12] 6.86 µM and 21.1 µM
38.9 µM (active) and inactive: [8]
54.9 µM (active) and inactive: [7] | [16]

CNC(=O)c1cc(Oc2ccc(NC(=O)Nc3ccc(Cl)c(C(F)(F)F)c3)cc2)ccn1
inactive: [18] | [20] | [5] | [9] | [10] | [13]
active: [1] 10.6 µM | [3] 21.1 µM | [4] 29.8 µM | [7] 23.7 µM | [8] 12 µM | [12] 13.3 µM

Oc1ccc(-c2ccc(O)cc2)cc1
not listed: [2] | [3] | [10] | [15] | [17] | [18] | [19] | [20]
inactive: all other assays above

C=CC(=O)OCCC#N
not listed: [11] | [12] | [14] | [15] | [18]
inactive: all other assays above

CCC(=O)OCCc1ccccc1
active: [7] 41.8 µM
not listed: [1] | [2] | [6] | [12] | [14] | [15] | [18] | [19]
inactive: all other assays above

C=CC(C)(CCC=C(C)C)OC(=O)/C=C/c1ccccc1 (stereo not drawn)
active: [7] 38.9 µM
not listed: [1] | [5] | [8] | [12] | [14] | [15] | [16] | [19]
inactive: all other assays above

C[Si](C)(C)Cl
not listed: [5] | [6] | [10]
inactive: all other assays above

CCCCCCCC/C=C\CCCCCCCC(=O)N(C)CC(=O)O
inactive: [9] | [12]
active: [1] 12.3 µM | [3] 38.9 µM | [4] 54.9 µM | [7] 49 µM | [10] 54.9 µM | [13] 30.9 µM

Cc1c(C(=O)O)cccc1[N+](=O)[O-]
not listed: [1] | [5] | [7] | [12] | [14] | [15] | [16] | [19]
inactive: all other assays above

O=C1NC2CCCCN2C12CCN(CCCN1c3ccccc3CCc3ccc(Cl)cc31)CC2 (stereo not drawn)
inactive: [20] | [5] | [7] | [9] | [10]
active: [1] 26.6 µM | [19] 29.8 µM | [3] 23.7 µM | [4] 29.8 µM | [8] 23.9 µM | [12] 23.7 µM | [16] 21.3 µM
